According to PubChem BioAssay AID720690 (Broad Institute, 2013):
Entries with a potency or affinity are not part of this list. Calls of active or inactive are those of the source.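 How the source made its calls: active means every repeat run showing a signal drop whose fitted half-maximal concentration is at most twice the top tested concentration; inconclusive means repeat runs disagree, or flat partial drop, or poor fit; inactive means the rest.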

Assay: general mammalian cell viability loss – activator set, cherry-pick, cytotoxicity control for miR-122 modulator project, dose response (AID 720690)
Settings: HEK293T viability, CellTiter-Glo luminescence, 48 h; series mostly up to 26 µM

Structure (SMILES)	outcome
COC(=O)c1c(N)nc(C)n1-c1ccc(OC)cc1	inactive
O=C(CN1CCOCC1)NC[C@@H]1N[C@@H](CO)[C@@H]1c1ccc(-c2ccccc2)cc1	inactive
C/C=C/c1ccc([C@H]2[C@@H](CO)N[C@@H]2CN(CC)C(=O)CN2CCOCC2)cc1	inactive
O=C(NC[C@H]1N[C@H](CO)[C@@H]1c1ccc(-c2ccccc2F)cc1)c1ccccc1	inactive
C[C@@H]1CN([C@@H](C)CO)S(=O)(=O)c2ccc(C#CC3CC3)cc2O[C@@H]1CN(C)C(=O)c1cccc(F)c1	inactive
CN(C)CCNC(=O)C1CC(=O)N(c2ccc(F)c(Cl)c2)C1 (stereo not given)	inactive
C=CCNC(=S)NNC(=O)Cn1c(-c2ccccc2)cc(=O)n2ncnc12	inactive
COCC(=O)N(C)C[C@H]1Oc2cc(-c3ccccc3F)ccc2S(=O)(=O)N([C@H](C)CO)C[C@H]1C	inactive
CC(=O)N(C)C[C@@H]1[C@@H](c2ccccc2)[C@H](CO)N1C(=O)C1CCC1	inactive
Fc1ccc(CN2CCN(c3ncnc4scc(-c5ccc(F)cc5)c34)CC2)cc1	inactive
CN1C(=O)c2cc(NC(=O)c3cccs3)ccc2OC[C@H]2O[C@@H](CC(=O)N3CCCCC3)CC[C@H]21	inactive
CN1C(=O)c2cc(NC(=O)c3cccc(F)c3)ccc2OC[C@@H]2O[C@H](CC(=O)Nc3ccccc3)CC[C@H]21	inactive
CCN(C[C@H]1N[C@H](CO)[C@H]1c1ccc(-c2ccc(F)cc2)cc1)C(=O)COC	inactive
C/C=C/c1ccc([C@H]2[C@@H](CO)N(C(=O)NC(C)C)[C@H]2CN(C)C(=O)CC)cc1	inactive
Cc1cccc(NC(=O)Nc2ccc3c(c2)C(=O)N(C)[C@@H]2CC[C@@H](CC(=O)NCc4ccccc4Cl)O[C@H]2CO3)c1	inactive
CCCNC(=O)N1[C@@H]2CN(C(=O)c3ccccc3)c3ccccc3[C@@H]2[C@@H]1CO	inactive
CO[C@@H]1CN(C)C(=O)c2cc(NC(=O)NC(C)C)ccc2OC[C@H](C)N(Cc2cncnc2)C[C@H]1C	inactive
C/C=C/c1ccc([C@@H]2[C@@H](CO)N(C(C)=O)[C@@H]2CN(C)C(=O)c2ccccn2)cc1	inactive

Structure (SMILES)	outcome
COc1cc(NC(=O)c2c(F)c(F)c(F)c(F)c2F)c(OC)cc1Cl	inactive
CN1C(=O)c2cc(NC(=O)c3cccs3)ccc2OC[C@@H]2O[C@@H](CC(=O)NCCN3CCCCC3)CC[C@@H]21	inactive
COCC(=O)N(C)C[C@H]1Oc2cc(-c3ccccc3F)ccc2S(=O)(=O)N([C@@H](C)CO)C[C@@H]1C	inactive
CNC(=O)C[C@@H]1CC[C@H]2[C@@H](COc3ccc(NC(=O)c4cccc(OC)c4)cc3C(=O)N2C)O1	inactive
COC(=O)C[C@H]1CC[C@@H]2[C@@H](COc3ccc(NC(=O)c4cnccn4)cc3C(=O)N2C)O1	inactive
O=C(CC(F)(F)F)N1C[C@H]2[C@@H](c3ccccc31)[C@H](CO)N2C(=O)Cc1cccnc1	inactive
CCOc1cc(-c2nccc3cc(OC)c(OC)cc23)cc(OCC)c1OCC	inactive
C[C@H](CO)N1C[C@H](C)[C@H](CN(C)C(=O)Nc2ccc3c(c2)OCO3)Oc2ncc(-c3cccc(C(F)(F)F)c3)cc2C1=O	inactive
C/C=C/c1ccc([C@@H]2[C@@H](CO)N(C(=O)C3CC3)[C@H]2CN(C)C(=O)CC2CC2)cc1	inactive
O=C(NC[C@H]1[C@H](c2ccccc2)[C@@H](CO)N1Cc1ccccn1)C1CC1	inactive
COCC(=O)Nc1ccc2c(c1)C(=O)N(C)[C@@H]1CC[C@H](CC(=O)NC3CCCC3)O[C@H]1CO2	inactive
CN1C(=O)c2cc(NC(=O)c3ccc4c(c3)OCO4)ccc2OC[C@@H]2O[C@@H](CC(=O)O)CC[C@@H]21	inactive
CC(C)C#Cc1ccc2c(c1)O[C@H](CN(C)C(=O)c1ccncc1)[C@@H](C)CN([C@@H](C)CO)S2(=O)=O	inactive
CN(C)CCCNC(=O)C[C@@H]1CC[C@H]2[C@H](COc3ccc(NC(=O)c4cccc(F)c4)cc3C(=O)N2C)O1	inactive
COc1cccc(CNC(=O)C[C@H]2CC[C@@H]3[C@@H](COc4ccc(NC(C)=O)cc4C(=O)N3C)O2)c1	inactive
C[C@@H]1CN([C@@H](C)CO)C(=O)Cc2cc(NC(=O)Nc3ccc(C(F)(F)F)cc3)ccc2O[C@H]1CN(C)CC1CCCCC1	inactive
CO[C@H]1CN(C)C(=O)c2cc(NC(=O)C3CC3)ccc2OC[C@H](C)N(CCc2ccccc2)C[C@H]1C	inactive
